The values that follow come from PubChem BioAssay (EPA / NIEHS).

Assay [1] can be described thus: BSK_LPS_SRB: Viability Assessment in the BioMAP Diversity Plus: LPS Assay (AID 2283079).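 Further: total protein by sulforhodamine B absorbance as a cytotoxicity measure; measured one day after compound addition; fitted in both directions against DMSO so loss or gain of signal counts.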 The conditions noted are these: primary human HUVEC with PBMC. In short, it runs like this: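 Co-culture of human umbilical vein endothelial cells and PBMC, read 24 h after dosing. Total protein by 0.1% SRB staining after 10% TCA fixation, absorbance at 560 nm; bidirectional fit against DMSO.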

Read-out in assay [2]: Interleukin-1 alpha (IL1a), IL1A (gene 3552)
As to the kind of experiment: BSK_LPS_IL1a: BioMAP Diversity Plus: LPS Assay for Interleukin-1 alpha (IL1a) Biomarker Activity (AID 2283080). The conditions noted are these: primary human HUVEC with PBMC; actives raise or lower the signal. The method, boiled down: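 Human umbilical vein endothelial cells co-cultured with PBMC and stimulated with LPS; IL-1a measured by ELISA 24 h after dosing. Bidirectional fitting against DMSO; cytotoxicity checked by SRB staining in parallel cultures.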

Read-out in assay [3]: Monocyte Chemoattractant Protein-1 (MCP1), CCL2 (gene 6347)
Nature of the assay: BSK_LPS_MCP1: BioMAP Diversity Plus: LPS Assay for Monocyte Chemoattractant Protein-1 (MCP1) Biomarker Activity (AID 2283081).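 On AC50: secreted MCP-1 protein quantified by ELISA in culture supernatant.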 Particulars: primary human HUVEC with PBMC; actives raise or lower the signal. The method, boiled down:
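Human umbilical vein endothelial cells co-cultured with PBMC, LPS-stimulated; secreted MCP-1 measured by ELISA 24 h after compound addition. Bidirectional curve fitting against DMSO baseline; SRB total-protein staining in parallel cultures for cytotoxicity.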

Assay [4] can be described thus: BSK_LPS_PGE2: BioMAP Diversity Plus: LPS Assay for Prostaglandin E2 (PGE2) Biomarker Activity (AID 2283082). Particulars: primary human HUVEC with PBMC; actives raise or lower the signal. The method, boiled down: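 Endpoint derived from bidirectional curve fitting versus DMSO of ELISA-measured PGE2 in LPS-stimulated human primary vascular co-culture (HUVEC with PBMC) harvested at 24 h.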

Read-out in assay [5]: Macrophage colony-stimulating factor (MCSF), CSF1 (gene 1435)
As to the kind of experiment: BSK_LPS_MCSF: BioMAP Diversity Plus: LPS Assay for Macrophage colony-stimulating factor (MCSF) Biomarker Activity (AID 2283083). Particulars: primary human HUVEC with PBMC; actives raise or lower the signal. The method, boiled down:
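HUVEC–PBMC co-culture, M-CSF measured by ELISA 24 h after chemical dosing. Fitted in both directions relative to DMSO as negative control; overt cytotoxicity assessed by SRB total-protein staining in parallel cultures.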

Read-out in assay [6]: Tissue Factor, F3 (gene 2152)
Nature of the assay: BSK_LPS_TissueFactor: BioMAP Diversity Plus: LPS Assay for Tissue Factor Biomarker Activity (AID 2283084). Particulars: primary human HUVEC with PBMC; actives raise or lower the signal. The method, boiled down:
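Human umbilical vein endothelial cells co-cultured with PBMC were dosed with compound. Cell-surface CD142 was measured by ELISA 24 h later. Activity was fitted bidirectionally against DMSO, with SRB total-protein staining in parallel cultures for cytotoxicity.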

Read-out in assay [7]: Tumor necrosis factor (Homo sapiens) (UniProt P01375)
As to the kind of experiment: BSK_LPS_TNFa: BioMAP Diversity Plus: LPS Assay for Tumour Necrosis Factor alpha (TNFa) Biomarker Activity (AID 2283085).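 On AC50: TNFa protein level quantified by ELISA in the co-culture.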 Particulars: primary human HUVEC with PBMC; actives raise or lower the signal. The method, boiled down:
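Primary human vascular co-culture of HUVEC and PBMC; TNFa ELISA 24 h after treatment, analysed as increase or decrease relative to DMSO control.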

Read-out in assay [8]: Vascular cell adhesion molecule 1 (VCAM1), VCAM1 (gene 7412)
As to the kind of experiment: BSK_LPS_VCAM1: BioMAP Diversity Plus: LPS Assay for Vascular cell adhesion molecule 1 (VCAM1) Biomarker Activity (AID 2283086). Particulars: primary human HUVEC with PBMC; actives raise or lower the signal. In short, it runs like this:
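Primary human vascular co-culture (umbilical vein endothelium plus PBMC) stimulated with LPS received chemical; 24 h later VCAM-1 was read by ELISA. Overt cytotoxicity was assessed by sulforhodamine B staining of parallel cultures at the same time point.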

Read-out in another assay: CD38, CD38 (gene 952)
Nature of the assay: BSK_SAg_CD38: BioMAP Diversity Plus: SAg Assay for CD38 Biomarker Activity (AID 2283087). The conditions noted are these: primary human HUVEC with PBMC; actives raise or lower the signal. In short, it runs like this: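 Fluorescence ELISA of cell-surface CD38 served as the read-out, with either increase or decrease fitted against DMSO controls. Cells were a human umbilical vein endothelium plus PBMC co-culture under SEB/TSST-1 stimulation, measured 24 h after dosing.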

Read-out in another assay: CD40, CD40 (gene 958)
As to the kind of experiment: BSK_SAg_CD40: BioMAP Diversity Plus: SAg Assay for CD40 Biomarker Activity (AID 2283088). Particulars: primary human HUVEC with PBMC; actives raise or lower the signal. In short, it runs like this:
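HUVEC plus PBMC co-culture, superantigen-activated, with CD40 read by ELISA 24 h after dosing. Curves fitted in both directions against DMSO. Overt cytotoxicity checked by parallel SRB total-protein staining.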

The source made the active and inactive calls. How the source made its calls: active means hit-call score of the fitted dose curve at least 0.9, where 1 is the maximum; inactive means score below 0.9.

Chain of Tumor necrosis factor (Homo sapiens) (P01375 whole entry, looked up): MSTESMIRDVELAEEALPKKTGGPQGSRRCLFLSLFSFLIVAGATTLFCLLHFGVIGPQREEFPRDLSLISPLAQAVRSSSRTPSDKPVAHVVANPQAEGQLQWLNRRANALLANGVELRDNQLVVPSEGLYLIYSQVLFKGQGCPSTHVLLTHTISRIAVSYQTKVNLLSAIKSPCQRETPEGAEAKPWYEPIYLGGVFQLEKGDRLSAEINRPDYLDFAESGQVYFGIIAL

In the case of `Oc1cccc2cccnc12`, the result in assay [1], in assay [2], in assay [3], in assay [5], in assay [6] and in [7] was inactive. In addition, the outcome with CD38, CD38 (gene 952) was inactive. In addition, the AC50 in [4] is 11.4 µM (active); in [8] it was 3.97 µM (active).

Take `COC[C@H](C)N(C(=O)CCl)c1c(C)csc1C`: the outcome in assay [2], in assay [3], in [4], in assay [5], in assay [6] and in [7] was inactive. The outcome in assay [8] was “inactive”; with CD38, CD38 (gene 952), “inactive”.

Take `CC(C)(C)c1cc(O)ccc1O`: the concentration at half-maximal activity (AC50) in assay [2] was 14.5 µM (active); in [4], 5.94 µM (active); in assay [5] it was 12.1 µM (active); in assay [6], 20 µM (active); in assay [7] it was 9.38 µM (active); with CD38, CD38 (gene 952), 8.22 µM (active). In addition, the AC50 in the assay with CD40, CD40 (gene 958) is 8.26 µM (active).

Turning to `CCC(C)(C)c1ccc(O)c(C(C)(C)CC)c1`, the AC50 is 14.3 µM (active) in [2]; 18.4 µM (active) in assay [5]; 15.9 µM (active) in assay [6]; 13.1 µM (active) in assay [7]; 25 µM (active) in assay [8]; 14.9 µM (active) with CD38, CD38 (gene 952). Moreover, the result in assay [4] was inactive.

Regarding `COP(=S)(OC)Oc1cc(Cl)c(Cl)cc1Cl`, the result in [2], in assay [3], in assay [4], in assay [5], in assay [6] and in [8] was inactive. In addition, the outcome is “inactive” with CD38, CD38 (gene 952) and “inactive” in the assay with CD40, CD40 (gene 958). Besides, the AC50 in [7] is 32.6 µM (active).

As to `ClC1(Cl)C2(Cl)C3(Cl)C4(Cl)C(Cl)(Cl)C5(Cl)C3(Cl)C1(Cl)C5(Cl)C24Cl` (configuration not stated), the outcome in [2] was “inactive”; in assay [3], “inactive”; in assay [5] it was “inactive”; in assay [6], “inactive”; in [8], “inactive”; with CD38, CD38 (gene 952), “inactive”. Also, the AC50 was 0.148 µM (active) in assay [4] and 0.149 µM (active) in assay [7].

In the case of `Nc1ncc([N+](=O)[O-])s1`, the outcome in assay [2] was “inactive”; in assay [4], “inactive”; in assay [5], “inactive”; in assay [6] it was “inactive”; in assay [7] it was “inactive”; in the assay with CD38, CD38 (gene 952), “inactive”.

`CC(=O)C(Cl)C(=O)N(C)C` (configuration not stated): the AC50 was 14.4 µM (active) in [2]; 7.26 µM (active) in assay [4]; 11.8 µM (active) in assay [5]; 9.35 µM (active) in assay [6]; 9.78 µM (active) in assay [7]; 20 µM (active) with CD38, CD38 (gene 952).

With `CCOP(=S)(OCC)SCSP(=S)(OCC)OCC`, the outcome in [2] was “inactive”; in [3], “inactive”; in assay [4] it was “inactive”; in [6], “inactive”; in assay [7] it was “inactive”; with CD38, CD38 (gene 952) it was “inactive”. The AC50 in [5] is 2.72 µM (active).

On to `CCOC(=O)/C=C(C)/C=C/C[C@@H](C)CCCC(C)C`, for which the AC50 in [2] was 33.3 µM (active); in assay [3], 30.7 µM (active); in [4], 10.1 µM (active); in assay [5], 15.5 µM (active); in [6], 29.2 µM (active); in assay [7], 33.2 µM (active). The AC50 was 30.7 µM (active) in the assay with CD38, CD38 (gene 952) and 25.8 µM (active) in the assay with CD40, CD40 (gene 958).

With `CC1(C)Cc2cccc(O)c2O1`, the outcome was “inactive” in assay [2]; “inactive” in assay [5]; “inactive” in assay [6]; “inactive” in assay [7]; “inactive” in assay [8]; “inactive” with CD38, CD38 (gene 952). In addition, the AC50 in assay [4] was 4.31 µM (active).

As for `COP(=S)(OC)Oc1ccc(Sc2ccc(OP(=S)(OC)OC)cc2)cc1`, the AC50 in [2] was 31 µM (active); in assay [4] it was 9.58 µM (active); in [5], 20 µM (active); with CD38, CD38 (gene 952) it was 14.5 µM (active). The outcome in assay [6] and in assay [7] was inactive.

Regarding `CC(=O)[O][Hg][c]1ccccc1`, the AC50 in assay [2] was 1.25 µM (active); in assay [3], 1.7 µM (active); in assay [4], 0.149 µM (active); in assay [5], 0.989 µM (active); in assay [6], 1.99 µM (active); in assay [7], 1.62 µM (active). In addition, the AC50 was 2.4 µM (active) in assay [8]; 0.56 µM (active) in the assay with CD38, CD38 (gene 952); 1.46 µM (active) with CD40, CD40 (gene 958).

With `CCCCCCCCC(=O)NCc1ccc(O)c(OC)c1`, the AC50 in assay [2] is 0.1 µM (active); in assay [4] it was 12.8 µM (active). Further, the outcome in assay [5] was “inactive”; in [6], “inactive”; in [7], “inactive”; with CD38, CD38 (gene 952) it was “inactive”; in the assay with CD40, CD40 (gene 958), “inactive”.

Consider `O=C(Nc1ccc2[nH]ccc2c1)c1cc2cc(F)ccc2n1Cc1cccc(F)c1`, for which the AC50 in [2] is 7.97 µM (active); in assay [3], 10.4 µM (active); in assay [4], 20 µM (active); in assay [5] it was 14 µM (active); in [6], 8.59 µM (active); in assay [7], 26.5 µM (active). Further, the AC50 in assay [8] was 11.9 µM (active); with CD38, CD38 (gene 952), 10.3 µM (active); in the assay with CD40, CD40 (gene 958), 8.2 µM (active).

With `ClC(Cl)=C(Cl)C(Cl)=C(Cl)Cl`, the AC50 in assay [2] is 31 µM (active); in assay [5], 32.1 µM (active); in assay [6], 33.2 µM (active); in [7], 30.9 µM (active). Further, the outcome in [4] is “inactive”; with CD38, CD38 (gene 952) it was “inactive”.

On to `CC(C)c1ccc(CO)cc1`, for which the outcome in assay [2] was “inactive”; in assay [4], “inactive”; in [5], “inactive”; in assay [6], “inactive”; in assay [7], “inactive”; with CD38, CD38 (gene 952), “inactive”.

On to `CCNc1nc(NC(C)(C)C)nc(SC)n1`, for which the result in assay [2], in [3], in assay [4], in assay [5], in [6] and in assay [7] was inactive. In the assay with CD38, CD38 (gene 952), the outcome was inactive.

As a reminder, the AC50 is the midpoint of the concentration-response curve, whichever way the signal moves.
